Inconclusive results are not listed. Entries that show only a call come without a potency. Active and inactive are the calls of the source. The call rests on the fitted dose curve; in most records, active means well fitted cell-killing curve with a large enough effect; inconclusive means small, poorly fitted or top-dose-only effect, or effect the other way; inactive means no such curve, though single readings can be large or run the other way.
Potency means the concentration at half of the fitted maximal effect.

This experiment can be described thus: Quantitative High-Throughput drug screen in 47 multiple myeloma cell lines against the NCATS MIPE library collection: JIM1_ECACC cell viability assay (AID 1918964). As to conditions: JIM1 myeloma viability, CellTiter-Glo ATP luminescence, 48 h; series mostly up to 45.8 µM. An outline of the steps: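 CellTiter-Glo ATP luminescence gave viability after 48 h compound treatment at 37C of 500 multiple myeloma cells per well. Normalisation used DMSO-only wells as 100% and media-only wells as 0% viability; primary qHTS of approved and investigational drugs.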
Background: In ATP-based viability assays light output follows the ATP content of the culture.
For `COc1ccc(Cc2nccc3cc(OC)c(OC)cc23)cc1OC`, the Potency is 16.6 µM (active).

As for `CC(C)(C)Cn1c(N)nc2ccc(-c3[nH]c(C(C)(C)C)nc3-c3ccc(F)cc3)nc21`, the Potency result is “inactive”.

`COC1CCC(N(C(=O)C2CCC(C)CC2)c2cc(C3=CCCCC3)sc2C(=O)O)CC1` (centres undefined): the Potency result is “inactive”.

As for `COc1ccc2c3c1OC1C[C@@H](O)C=C[C@@]31CCN(C)C2` (some centres undefined), the Potency entry is “inactive”.

`COc1cc(N2CCC(N3CCN(C)CC3)CC2)ccc1Nc1ncnc(Nc2ccccc2S(=O)(=O)C(C)C)n1`: the Potency result was “inactive”.

Regarding `CC[C@]1(O)C[C@@H]2CN(CCc3c([nH]c4ccccc34)[C@@](C(=O)OC)(c3cc4c(cc3OC)N(C=O)[C@@H]3C45CCN4CC=C[C@](CC)([C@H]45)[C@@H](OC(C)=O)[C@]3(O)C(=O)OC)C2)C1` (some centres undefined), the Potency result was “inactive”.

Consider `CO[C@H]1C=CO[C@@]2(C)Oc3c(C)c(O)c4c(O)c(c5c(c4c3C2=O)NC2(CCN(CC(C)C)CC2)N=5)=NC(=O)C(C)=CC=C[C@H](C)[C@H](O)[C@@H](C)[C@@H](O)[C@@H](C)[C@H](OC(C)=O)[C@H]1C`, for which the Potency result is “inactive”.

Consider `CC1(C)Cc2c(sc(NC(=S)NC(=O)c3ccccc3)c2C(=O)O)CO1`, for which the Potency result is “inactive”.

In the case of `CC1CCC(C(=O)N(c2cc(C#CC(C)(C)C)sc2C(=O)O)C2CCC(O)CC2)CC1` (centres undefined), the Potency result is “inactive”.

For the compound `O=C1NC(=O)C(=Cc2ccc3c(c2)OC(F)(F)O3)S1`, the Potency entry is “inactive”.

Take `COC(=O)N[C@H](C(=O)N1CCC[C@@H]1c1ncc(-c2ccc(-c3ccc(-c4cnc([C@@H]5CCCN5C(=O)[C@@H](NC(=O)OC)C(C)C)[nH]4)cc3)cc2)[nH]1)C(C)C`: the Potency is 20.9 µM (active).

Consider `COc1ccc2c(Oc3ccc(NC(=O)c4c(C)n(CC(C)(C)O)n(-c5ccccc5)c4=O)nc3)ccnc2c1`, for which the Potency entry is “inactive”.

`NC1=N[C@@]2(c3cc(NC(=O)c4ccc(F)cn4)ccc3F)COC[C@@H]2CS1`: the Potency is 0.935 µM (active).

In the case of `O=C(Nc1cccc(Br)c1)c1cccc(S(=O)(=O)N2CCCCCC2)c1`, the Potency was 7.43 µM (active).

These data come from PubChem BioAssay (NCATS).
